Experimental findings from PubChem BioAssay (Tox21) are described below.

A number with no mark means an inactive call. Records with an inconclusive call do not appear. The source made the active and inactive calls. Unless noted, calls come from the whole dose curve; as a rule, active = well fitted curve in the direction sought with a large enough effect in the repeat runs; inconclusive = weak or mixed curves; inactive = no such curve, though single readings can be large; an effect the other way counts as inactive or inconclusive.

A short description of assay [1]: qHTS assay for small molecule agonists of the p53 signaling pathway (AID 651631; calls by dose curve; note: nearly all actives have a fitted effect of over 15% in size). An outline of the steps:
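Quantitative high-throughput format: 4,000 p53RE-bla HCT-116 cells/well, 5 h pre-incubation, 16 h compound exposure at 37 °C, 2 h room-temperature substrate step, fluorescence intensity measured.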
Background: In qHTS, concentration-response curves come from the screen itself.

Assay [2] is described as follows: qHTS assay for small molecules that induce genotoxicity in human embryonic kidney cells expressing luciferase-tagged ATAD5 (AID 651632). Note: nearly all actives have a fitted effect of over 15% in size. An outline of the steps: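 Concentration-response screen for ATAD5 upregulation in HEK293T luciferase reporter cells; 16 hr treatment at 37C, then luminescence after 30 min with Amplite at room temperature.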
The nature of assay [3]: qHTS assay for small molecule agonists of the p53 signaling pathway - cell viability (AID 651633; calls by dose curve;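 note: p53RE-bla HCT reporter cells with a stable beta-lactamase p53 reporter; series mostly up to about 83 µM; nearly all actives have a fitted effect of over 30% in size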). An outline of the steps:
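p53RE-bla cells were treated with compound for 16 hours at 37 C. Cytotoxicity was then measured as CellTiter-Glo luminescence after 30 min at room temperature.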

Assay [4] can be described thus: qHTS assay for small molecules that induce genotoxicity in human embryonic kidney cells expressing luciferase-tagged ATAD5 - cell viability (AID 651634; calls by dose curve; note: nearly all actives have a fitted effect of over 25% in size). An outline of the steps:
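15.5 hr compound or vehicle exposure of HEK293T cells expressing luciferase-tagged ATAD5 at 37C; live-cell protease activity is read by fluorescence after 30 min of CellTiter-Fluor.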

Assay [5] can be described thus: qHTS assay for small molecule disruptors of the mitochondrial membrane potential - cell viability (AID 720634; calls by dose curve;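 note: human HepG2 liver cancer cells; series mostly up to about 83 µM; nearly all actives have a fitted effect of over 20% in size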). The method, boiled down:
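In this qHTS format, HepG2 cells plated overnight were pinned with compound, incubated 1 hr, and assayed for ATP luminescence with CellTiter-Glo after m-MPI dye addition.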

Assay [6] can be described thus: qHTS assay for small molecule disruptors of the mitochondrial membrane potential (AID 720635). Note: potency is the fitted concentration of half-maximal effect. The method, boiled down: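 HepG2 cells exposed to compound 1 hr at 37C, then Mito-MPS dye 30 min. Ratio read of aggregate (540/590 nm) versus monomer (490/535 nm) fluorescence.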
A short description of assay [7]: qHTS assay to test for compound auto fluorescence at 590 nm (red) in HepG2 cells (AID 720674). The method, boiled down: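 Fluorescence at 590 nm emission following 540 nm excitation was recorded from HepG2 wells one hour after compound transfer, with DMSO-only wells as vehicle and Rose Bengal sodium equivalency as the scale.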
Assay [8] is described as follows: qHTS assay to test for compound auto fluorescence at 535 nm (green) in HepG2 cells (AID 720675).
Assay [9] can be described thus: qHTS assay to test for compound auto fluorescence at 460 nm (blue) in HEK293 cells (AID 720678). The method, boiled down: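 HEK293 cells (2,000 per well, medium with 10% dialyzed FBS) attached for 4-5 hr at 37C, then received compound and stood overnight at 37C, 5% CO2. Blue fluorescence was read at Ex/Em 405/460 nm and expressed relative to triamterene.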
The nature of assay [10]: qHTS assay to test for compound auto fluorescence at 535 nm (green) in HEK293 cells (AID 720680).
A short description of assay [11]: qHTS assay to test for compound auto fluorescence at 460 nm (blue) in HEK293 cell free culture (AID 720681). The method, boiled down:
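Compounds were added to cell-free DMEM with 10% FBS and fluorescence read directly. The blue channel used 405 nm excitation and 460 nm emission, with triamterene as the reference fluorophore.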

Assay [12] in a line: qHTS assay to test for compound auto fluorescence at 535 nm (green) in HEK293 cell free culture (AID 720682). The method, boiled down: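 Measurement is a direct plate read of green fluorescence (485 nm in, 535 nm out) after compound addition to serum-supplemented DMEM lacking cells, with fluorescein used to express intensities.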
A short description of assay [13]: qHTS assay to test for compound auto fluorescence at 590 nm (red) in HEK293 cell free culture (AID 720683). The method, boiled down: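 Cell-free wells of DMEM with 10% FBS received compound, and intrinsic fluorescence was read at excitation/emission 540/590 nm. Values expressed as equivalence to Rose Bengal sodium.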
Assay [14] is described as follows: qHTS assay to test for compound auto fluorescence at 590 nm (red) in HepG2 cell free culture (AID 720684). An outline of the steps: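 Rose Bengal sodium served as the reference for red signal. Test compounds were dispensed into serum-containing MEM (10% FBS) without cells, and plates were read at 540/590 nm.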
Assay [15] in a line: qHTS assay to test for compound auto fluorescence at 460 nm (blue) in HepG2 cells (AID 720687). The method, boiled down:
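HepG2 cells in MEM with 10% FBS, attached overnight at 37 C, were exposed to compound or DMSO for 1 hr at 37 C, 5% CO2. Blue fluorescence was read at 405/460 nm, with triamterene as reference fluorophore.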

The target in assay [16] is Glucocorticoid receptor (Homo sapiens) (UniProt P04150). In words: qHTS assay to identify small molecule agonists of the glucocorticoid receptor (GR) signaling pathway (AID 720691; active = well fitted activation curve with a large enough effect in the signal ratio in the repeat runs, not every such curve was filed as active; the % refers to the signal ratio). An outline of the steps:
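Measures GR pathway activation through a GRE-beta-lactamase reporter stably integrated in HeLa cells, with 18 h compound treatment at 37 C and fluorescence detection using a FRET substrate.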

The target is the same in assay [17]. Briefly: qHTS assay to identify small molecule antagonists of the glucocorticoid receptor (GR) signaling pathway (AID 720692; active = well fitted inhibition curve with a large enough effect in the signal ratio in the repeat runs, not every such curve was filed as active; the % refers to the signal ratio). The method, boiled down: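 Tox21 10K library screened in concentration-response for blockade of dexamethasone (5 nM final)-induced GRE-bla reporter activity in HeLa cells; 18 h treatment, fluorescence read.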
A short description of assay [18]: qHTS assay to test for compound auto fluorescence at 590 nm (red) in HEK293 cells (AID 720679). An outline of the steps: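 HEK293 cells (2,000/well, medium with 10% dialyzed FBS) attached for 4-5 hr at 37C, received 23 nL compound and were incubated overnight at 37C, 5% CO2. Red fluorescence was then read at 540/590nm Ex/Em, referenced to Rose Bengal sodium.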

The nature of assay [19]: qHTS assay to test for compound auto fluorescence at 460 nm (blue) in HepG2 cell free culture (AID 720685). An outline of the steps: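 Cell-free plates of MEM plus 10% FBS received 23 nL compound or DMSO vehicle; blue-channel (405/460 nm) intensity scored against triamterene as reference fluorophore.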
Assay [20] in a line: qHTS assay to test for compound auto fluorescence at 535 nm (green) in HepG2 cell free culture (AID 720686).
% is set by controls: 0 for no effect and ±100 for the full control effect.

Chain of Glucocorticoid receptor (Homo sapiens) (P04150 whole entry, looked up): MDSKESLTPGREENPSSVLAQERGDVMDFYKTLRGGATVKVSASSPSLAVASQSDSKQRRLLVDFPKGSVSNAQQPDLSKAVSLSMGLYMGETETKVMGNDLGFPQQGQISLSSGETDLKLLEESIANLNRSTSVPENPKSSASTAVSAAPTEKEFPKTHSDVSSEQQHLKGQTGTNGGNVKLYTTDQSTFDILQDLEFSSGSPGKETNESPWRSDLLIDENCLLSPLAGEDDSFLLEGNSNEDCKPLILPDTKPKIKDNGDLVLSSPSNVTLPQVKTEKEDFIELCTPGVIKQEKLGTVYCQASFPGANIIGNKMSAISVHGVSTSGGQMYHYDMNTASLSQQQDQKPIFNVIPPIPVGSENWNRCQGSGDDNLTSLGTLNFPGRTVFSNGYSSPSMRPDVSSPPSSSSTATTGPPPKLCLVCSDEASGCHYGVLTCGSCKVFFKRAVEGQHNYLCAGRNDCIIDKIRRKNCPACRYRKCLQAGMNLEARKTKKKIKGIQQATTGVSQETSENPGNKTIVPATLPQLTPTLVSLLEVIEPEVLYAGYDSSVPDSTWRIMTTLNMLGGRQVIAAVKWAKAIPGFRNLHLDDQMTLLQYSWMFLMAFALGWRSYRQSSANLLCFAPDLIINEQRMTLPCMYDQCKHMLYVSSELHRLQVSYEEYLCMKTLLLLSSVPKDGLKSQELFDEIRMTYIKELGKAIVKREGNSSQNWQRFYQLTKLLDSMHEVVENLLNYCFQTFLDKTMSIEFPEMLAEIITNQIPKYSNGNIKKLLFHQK

On to `CCCCC1CCC(=O)O1` (centres undefined), for which the Potency entry in assay [1], in assay [2], in assay [3], in assay [4], in assay [5] and in assay [6] was “inactive” in each case. In addition, the Potency entry in assay [16] and in assay [17] was “inactive” throughout. The outcome in [7], in assay [8], in assay [9], in [10], in [11] and in assay [12] was inactive. The outcome in [13], in [14] and in assay [15] was inactive.

For the compound `CC1(C)O[C@@H]2C[C@H]3[C@@H]4CCC5=CC(=O)CC[C@]5(C)[C@@]4(F)[C@@H](O)C[C@]3(C)[C@]2(C(=O)CCl)O1`, the Potency result in [1], in assay [2], in assay [3], in [4] and in assay [5] was “inactive” in each case. The fluorescence, relative to Rose Bengal in assay [7] was -0.0973% [at 18.6 µM]. In addition, the fluorescence, % of fluorescein control in [8] was -0.093% [at 18.6 µM]; in [20], 0.0501% [at 18.6 µM]. Also, the fluorescence, % of triamterene in [9] is -0.0183% [at 18.6 µM]. Also, the fluorescence, % of fluorescent control in assay [18] was -0.0534% [at 18.6 µM]; in [11] it was -0.106% [at 18.6 µM]; in assay [13] it was -0.0463% [at 18.6 µM]; in assay [19], 0.0173% [at 18.6 µM]; in assay [15] it was -0.0673% [at 18.6 µM]. In addition, the fluorescence, % of fluorescein in [10] is -0.0811% [at 18.6 µM]. In addition, the activity change in [12] was 0.0954% [at 18.6 µM]. Further, the fluorescence, % of Rose Bengal in assay [14] is 0.173% [at 18.6 µM].

Consider `CCN(CC)C(=O)N(CC)CC`, for which the Potency result in assay [1], in assay [2], in assay [3], in assay [4], in assay [5] and in assay [6] was “inactive” each time. Moreover, the Potency result in [16] and in [17] was “inactive” throughout. The call in assay [7], in assay [8], in assay [9], in assay [18], in assay [10] and in [11] was inactive. For the same compound, the outcome in assay [12], in [14], in [19], in assay [20] and in [15] was inactive.

Take `Cc1ncc(CO)c(CN)c1O`: the Potency entry in assay [1], in [2], in assay [3], in [4] and in [5] was “inactive” throughout. The call in assay [7], in assay [8], in [9], in [18], in [10] and in assay [11] was inactive. In addition, the call in assay [12], in assay [13], in assay [14], in assay [19], in assay [20] and in assay [15] was inactive.

As to `OCc1ccccc1O`, the Potency result in [1], in [2], in assay [3], in assay [4], in assay [5] and in assay [6] was “inactive” throughout. Also, the Potency result in [16] and in [17] was “inactive” in each case. In addition, the compound was called inactive in [7], in assay [9], in assay [18], in assay [12], in assay [13] and in assay [14]. Also, the outcome in assay [19], in assay [20] and in assay [15] was inactive.

With `CC(C)=CCC[C@](C)(O)[C@@H]1CC=C(C)CC1`, the Potency entry in assay [1], in assay [2], in assay [3], in assay [4], in [5] and in assay [16] was “inactive” throughout. Further, in [6], the Potency is 30.6 µM (active). For the same compound, the call in assay [7], in assay [9], in assay [18], in [10], in assay [11] and in [12] was inactive. The result in assay [13], in [14] and in assay [20] was inactive.

Turning to `CCCCCCCCCC/C=C/C#N`, the Potency entry in assay [1], in assay [2], in [3], in [4], in assay [5] and in [6] was “inactive” throughout. Further, the compound was classed as inactive in assay [7], in [8], in assay [9], in assay [10], in assay [12] and in [13]. Besides, the call in assay [14], in [19], in assay [20] and in assay [15] was inactive.
